# Bioassay records as filed in PubChem BioAssay.
# MCF10A rerep: inducers of DNA re-replication in MCF 10A breast cells; MCF 10A DNA re-replication, Hoechst nuclear intensity, 48 h; Potency, µM (top dose mostly 46.1 µM), for inactives: at the highest dose activity, positive = re-replication, usual class: activators; actives 2.9% (n = 350,000); AID 624296; note: potency is the fitted concentration of half-maximal effect; % of control where 0% means no effect; nearly all actives have a fitted effect of over 50% in size
# D3 antag: blocks the human D3 dopamine receptor; D3R cells, DiscoveRx beta-arrestin luminescence, antagonist mode; active compounds read low; max response, negative = inhibition, %; AID 652054; actives 2.5% (n = 360,000); P35462; in the data active = max response below about -50%; inconclusive = no clear call, values can overlap the other calls; note: % is set by controls: 0 for no effect and ±100 for the full control effect
# Target sequence (P35462 whole entry, looked up): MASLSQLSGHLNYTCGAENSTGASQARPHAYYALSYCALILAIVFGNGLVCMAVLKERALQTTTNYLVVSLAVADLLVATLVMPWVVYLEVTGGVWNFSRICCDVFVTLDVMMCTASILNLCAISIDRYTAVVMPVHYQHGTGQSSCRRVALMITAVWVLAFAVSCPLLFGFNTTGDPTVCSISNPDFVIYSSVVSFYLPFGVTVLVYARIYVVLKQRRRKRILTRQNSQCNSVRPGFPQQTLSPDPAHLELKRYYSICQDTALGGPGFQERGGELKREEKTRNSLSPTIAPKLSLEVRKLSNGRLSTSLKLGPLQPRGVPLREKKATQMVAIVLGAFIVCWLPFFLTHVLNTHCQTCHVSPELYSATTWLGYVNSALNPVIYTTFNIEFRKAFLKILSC
#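 Cells plated overnight at 1500 cells/well, then exposed to library compounds with dopamine controls for 90 minutes at 37 degrees C. DiscoveRx reagent added for 30–60 minutes at room temperature; luminescence read, quantitative HTS format.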
# SW480 rerep: induces DNA re-replication in SW480 colon adenocarcinoma cells; SW480 DNA re-replication, Hoechst DNA content imaging, 48 h; Potency, µM (doses to about 46.1 µM), for inactives: top-dose re-replication activation, hits mostly activators; actives 1.8% (n = 340,000); AID 624297; note: potency is the fitted concentration of half-maximal effect; % of control where 0% means no effect; nearly all actives have a fitted effect of over 55% in size
#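 SW480 cells exposed to compounds for 48 hr at 37 C, 5% CO2, then Hoechst-stained 40 min. Nuclear DNA content imaged by fluorescence scanning (405 nm excitation, 500-530 nm emission); re-replication scored as increased high-intensity nuclei.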
# KB-3-1 tox: kills parental KB-3-1 adenocarcinoma cells | KB-3-1 viability, CellTiter-Glo ATP luminescence, 72 h | Potency, µM (series often up to 46.1 µM), actives largely listed as cytotoxic | actives 1.4% (n = 400,000) | AID 1347075; note: potency is the fitted concentration of half-maximal effect; % is set by controls: 0 for no effect and ±100 for the full control effect; nearly all actives have a fitted effect of over 60% in size
#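 Here the drug-naive KB-3-1 line serves as comparator for MDR sub-line selectivity; cells received compound titrations, 72 h at 37 °C, then CellTiter-Glo readout.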
# KB-V1 MDR tox: KB-V1 MDR subline cytotoxicity; KB-V1 MDR cells viability, CellTiter-Glo, 72 h; actives 3.4% (n = 400,000); Potency, µM (series often up to 46.1 µM), usual class: cytotoxic; AID 1347076; note: potency is the fitted concentration of half-maximal effect; % is set by controls: 0 for no effect and ±100 for the full control effect; nearly all actives have a fitted effect of over 60% in size
#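 Following 72 h at 37 degrees C with compound, KB-V1 cell viability was read by CellTiter-Glo luminescence, medium being phenol-red-free DMEM plus 10% FBS; concentration-response parameters came from normalized, curve-fitted qHTS data.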
# D3 ag: D3 dopamine receptor (human) agonism; P35462; D3R DiscoveRx beta-arrestin cells, luminescence, 90 min; max activation, %; actives 0.58% (n = 410,000); in the data active = max activation above about 30%; note: 0% is about no effect
#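 Agonist mode: compounds and dopamine controls were applied to plated cells for 90 min at 37 degrees C after an overnight attachment at 1500 cells/well. Luminescent read-out followed 30 - 60 minutes at room temperature with DiscoveRx detection reagent.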
# * hit, by the source's call; i = inactive; ? = inconclusive; nt = no result shown; [ ] = another dose, or the depositor's remark. Hits are enriched below; roughly 8.9% of the tested compounds scored in any of these assays. Unless noted, calls come from the whole dose curve; as a rule, active = well fitted curve in the direction sought with a large enough effect; inconclusive = small, poorly fitted or top-dose-only effect, or another doubt; inactive = no such curve, though single readings can be large; an effect the other way counts as inactive or inconclusive.
SMILES,MCF10A rerep,D3 antag,SW480 rerep,KB-3-1 tox,KB-V1 MDR tox,D3 ag
Cc1nc(-c2ccc(-n3nncc3-c3ccco3)cc2)cs1,-2%,-12,-82%,i,?,-2
CC[C@]12c3[nH]c4ccccc4c3CCN1C(=O)C(CC(=O)NCCCOC)C[C@@H]2C(=O)N1CCN(C(=O)C2CC2)CC1 (some centres not stated),1%,-17,-1%,i,i,-16
CC(=O)Nc1ccc(NC(=O)c2ccccc2N(Cc2ccccc2)S(C)(=O)=O)cc1,?,23,?,i,i,-2
CCc1nc(C)cn1S(=O)(=O)c1cc(Br)ccc1OC,4%,31,-1%,i,16µM*,0
O=C1[C@H](Cc2ccccc2)NCCCC[C@H](c2ccc(Cl)cc2)N1Cc1ccccc1,?,-25,-4%,?,?,-24
Clc1ccc(CN2C3=NCCN3c3ccccc32)cc1Cl,10%,?,?,i,21µM*,-8
COc1ccccc1C(=O)NCc1ccc2c(c1)CCN2C(=O)c1ccncc1,nt,nt,nt,i,i,-10
N#Cc1cnn2c1nc(N1CCCCC1)c1ccccc12,16%,-23,3%,?,12µM*,-9
CCOC(=O)c1csc(-c2csc(CCNC(=O)c3ccccc3)n2)n1,nt,5,nt,i,i,1
CCN(CC)S(=O)(=O)c1csc(C(=O)Nc2ccccn2)c1,4%,-4,3%,i,23µM*,-2
Cc1c(Cl)c([N+](=O)[O-])nn1CC(=O)NCc1cccs1,-3%,-11,-14%,i,18µM*,6
CCOC(=O)c1c2c(n(C)c1C)C(=O)C(=O)c1ccc(Br)cc1-2,2.1µM*,-5,2.6µM*,3.7µM*,3.3µM*,3
O=[N+]([O-])c1ccc(Sc2nnnn2-c2ccccc2)c(Cl)c1,4.1µM*,15,?,?,?,13
CCOC(=O)c1cnc(N2CCN(c3ccc(C)cc3C)CC2)c2ccccc12,nt,nt,nt,nt,nt,-8
Clc1ccc2[nH]cc(-c3nnnn3-c3ccccc3)c2c1,20%,-18,17%,18µM*,16µM*,-7
Cc1cc(Cl)ccc1OCC(=O)NNC(=O)C1CCN(c2ncnc3sc(C)c(C)c23)CC1,?,86,-7%,i,?,22
COc1ccc(-c2csc(NC(=S)NC(=O)/C=C/c3ccco3)n2)cc1Br,?,-21,?,5.2µM*,4.1µM*,-8
CCOc1ccc(NC(=O)CNC(=O)c2ccc(OC)c(OC)c2)cc1,0%,-54*,-12%,i,?,-11
Cc1ccc2c(c1)c(N=NC(N)=S)c(O)n2Cc1ccccc1,14%,0,0%,i,i,2
CCC(C#CCN1CCCCC1)(CC)OCCC#N,3%,-56*,-6%,i,i,-18
O=c1oc2cc(Oc3c([N+](=O)[O-])cc(C(F)(F)F)cc3[N+](=O)[O-])ccc2c2c1CCCC2,19%,-90*,-1%,?,?,7
CCC(=O)[C@@]1(C)[C@H](C)C[C@@H]2[C@@H]3CCC4=CC(=O)C=C[C@@]4(C)[C@H]3[C@H](O)C[C@]21C,5%[20.6 µM],nt,0%[20.6 µM],nt,nt,nt
CCc1ccc(-c2cc3c(=O)n(CC(=O)NCCCN4CCN(C)CC4)ncn3n2)cc1,?,1,?,i,i,1
CC(OC(=O)c1cc2sccc2n1C)C(=O)NCC1CCCO1 (configuration not stated),6%,-17,-2%,i,i,-3
CCCCOCCOCCOCc1cc2c(cc1CCC)OCO2,1%,nt,-1%,nt,nt,9
SMILES,MCF10A rerep,D3 antag,SW480 rerep,KB-3-1 tox,KB-V1 MDR tox,D3 ag
COc1ccc(C(=O)NCCSc2c[nH]c3ccccc23)cc1OC,nt,nt,nt,i,i,-7
COc1cc(-c2ccno2)ccc1S(=O)(=O)N1CCN(c2ccccc2)CC1,nt,nt,nt,i,i,0
Cc1ccc(C(=O)C(c2ccccc2)N2Cc3ccccc3C2=N)cc1 (configuration not stated),21µM*,-23,?,?,?,-10
CCc1nn(CC(=O)NC(C)C)c(=O)c2cc3cc(F)ccc3n12,nt,nt,nt,i,i,7
C=CCN1C(c2ccccc2)=CS/C1=C(\C#N)c1nnc2n1CCCCC2,-10%,21,2%,i,?,0
O=C(NCc1ccccc1)c1cc(C2CCCN(S(=O)(=O)c3cccs3)C2)on1 (configuration not stated),nt,-68*,nt,i,i,-21
COc1cc(OC)cc(-c2sc3ccc(OC)cc3c2C#CC2(N)CCCCC2)c1,15µM*,64,18µM*,?,?,36*
Clc1ccc(C2CC(c3ccccc3)Nc3ncnn32)cc1 (configuration not stated),0%,-22,-6%,?,?,-7
COc1ccc(NC(=O)CN2CCN(C3c4ccccc4-c4ccccc43)CC2)c(OC)c1,8.2µM*,-27,19%,?,i,4
CN(C(=O)CSC1=Nc2ccccc2C2=NC(c3ccccc3)C(=O)N12)C1CCCCC1 (configuration not stated),?,-55*,10%,i,5.2µM*,-6
O=C(N/N=C/c1ccc(Cl)c([N+](=O)[O-])c1)c1cc(-c2ccccc2)nc2ccccc12,12µM*,-8,-10%,i,i,2
COc1ccccc1N1CCN(CCCCOc2c(OC)cccc2OC)CC1,1%,-108*,0%,i,i,-16
O=C(NCCc1ccccc1)C1(c2cccs2)CCOCC1,nt,nt,nt,i,i,-5
CCOc1ccccc1NC(=O)Cn1nnc(C(=O)NCc2ccc3c(c2)OCO3)c1N,4.6µM*,-24,?,9.2µM*,?,-8
CCCCCCCCn1ccc(=N)cc1,0%,13,-2%,5.8µM*,i,11
COc1cc(Cl)c(C)cc1NC(=O)CC(c1ccc(F)cc1)N1Cc2ccccc2C1=O (configuration not stated),nt,nt,nt,nt,nt,-18
Cc1cccc(N2CCN(C(=O)C3CCC(CNS(=O)(=O)c4ccc(Br)s4)CC3)CC2)c1C (configuration not stated),nt,nt,nt,i,i,6
